Source: PubChem BioAssay
A selection: hits, their analogues and other compounds. The true share with any hit is near 7.1%.
IL1B secr inh: blocks inflammasome-driven IL-1 beta release | THP-1 LPS/ATP IL-1B secretion, AlphaLISA, 16 h; active compounds read low | activity change, % at 57.5 µM | hit rate 4.7% among 360,000 | AID 743279; in the data active = activity change below about -50%; inconclusive = mostly about -30% to -49%; also: % is scaled to controls: 0 for no effect and ±100 for the full control effect
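Secreted IL-1B measured by AlphaLISA bead assay after 16 h compound exposure of THP-1 cells; compounds (final up to 57.5 uM) added 1 h before LPS (250 ng/mL) and ATP (1.25 mM) stimulation; lower signal means less secretion.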
PINK1 modulator: changes PINK1 expression; PINK1 immunofluorescence, high-content cytometry, 24 h; Potency, µM (highest dose often 76.6 µM), inactives show at the top dose activation (PINK1 increase), most hits filed as activators; hit rate 0.2% among 410,000; AID 624263; active = well fitted activation curve with a large enough effect; inconclusive = small, poorly fitted or top-dose-only effect; cell line not stated here; also: potency is read from the fitted curve at half-maximal effect; % of control where 0% means no effect; nearly all actives have a fitted effect of over 65% in size
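Stable cell line, 250 cells/well, 12 h attachment; compounds pinned at 5 concentrations, 24 h; CCCP control. Fixed with nuclear dye, primary antibodies 12 h at 10 degrees C, secondary plus cell stain; laser-scanning cytometer read.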
SW480 rerep: DNA re-replication induction in SW480 cells; SW480 DNA re-replication, Hoechst DNA content imaging, 48 h; Potency, µM (highest dose often 46.1 µM), inactives show at the top dose re-replication activation, actives largely listed as activators; hit rate 1.8% among 340,000; also: potency is read from the fitted curve at half-maximal effect; % of control where 0% means no effect; nearly all actives have a fitted effect of over 55% in size
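Cells (250 per well) received 23 nL compound or DMSO by pin tool and were kept 48 hr at 37 C, 5% CO2. Nuclei were then stained with Hoechst for 40 min and scanned for DNA content.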
ATXN viability: viability counter-screen for ATXN expression inhibitors; S2 cells (HEK-293 line with an ATXN2-luciferase reporter) viability, CellTiter-Fluor protease fluorescence, 24 h; Potency, µM (doses to about 56.7 µM), most hits filed as cytotoxic; hit rate 0.49% among 400,000; AID 651635; also: potency is read from the fitted curve at half-maximal effect; nearly all actives have a fitted effect of over 40% in size
MCF10A rereplic: inducers of DNA re-replication in MCF 10A breast cells | Potency, µM (highest dose often 46.1 µM), for the others: at the top dose activity, positive = re-replication, usual class: activators | MCF 10A DNA re-replication, Hoechst nuclear intensity, 48 h | hit rate 2.9% among 350,000; also: potency is read from the fitted curve at half-maximal effect; % of control where 0% means no effect; nearly all actives have a fitted effect of over 50% in size
ATXN2 expr inh: inhibitors of ATXN2 expression | Potency, µM (highest dose often 57 µM), for the others: at the highest dose activity change, negative = inhibition, most hits filed as inhibitors | hit rate 0.72% among 360,000 | AID 1745845 | HEK-293 ATXN2-luciferase reporter, luminescence, 24 h; also: potency is read from the fitted curve at half-maximal effect; % is scaled to controls: 0 for no effect and ±100 for the full control effect; nearly all actives have a fitted effect of over 55% in size
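ATXN2-luciferase reporter cells (luciferase flanked by upstream and downstream ATXN2 gene portions) were treated 24 h at 37 °C with compounds at up to 57 uM. SteadyGlo luminescence gave expression; GF-AFC fluorescence gave viability.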
* hit, by the source's call; i = inactive; ? = inconclusive; nt = not tested or not shown; [ ] = dose if it differs, or a comment. Unless noted, calls follow the shape of the dose curve; as a rule, active = well fitted curve in the direction sought with a large enough effect; inconclusive = small, poorly fitted or top-dose-only effect, or another doubt; inactive = no such curve, though single readings can be large; an effect the other way counts as inactive or inconclusive.

SMILES | IL1B secr inh | PINK1 modulator | SW480 rerep | ATXN viability | MCF10A rereplic | ATXN2 expr inh
Cc1nn(-c2ccccc2)c2c1CC(=O)Nc1ccccc1-2 | 27 | 18% | 1.5µM* | ? | 1.3µM* | 38%
Cc1ccc2sc(C)[n+](CCO)c2c1 | -71* | 2% | 1% | i | 17% | -24%[11.3 µM]
Cc1cccc(OCc2ccc(-c3nc(C#N)c(N4CCC(C(N)=O)CC4)o3)o2)c1 | nt | 3% | nt | ? | nt | 0%
COc1cccc(CNc2ccccc2O)c1OCc1ccccc1F | -92* | 2% | 21µM* | i | ? | -13%
COc1ccc(-n2ccc(=O)c3c2CCCC3=O)cc1 | 18 | 1% | -2% | i | -15% | 2%
CCc1ccc(S(=O)(=O)NCc2nc(N3CCCC3)c3cccc(C)c3n2)cc1 | nt | 0% | nt | ? | nt | nt
CCOCCCn1c(SCC(=O)Nc2ccccc2CC)nc2ccccc2c1=O | nt | 4% | nt | nt | nt | nt
CCOC(=O)N1CCC(NC(=O)c2cc(S(=O)(=O)N(CC)CC)ccc2F)CC1 | -17 | 3%[38.3 µM] | 0.73µM* | i | -13% | -2%
Cc1cccc(Cc2c(C)nc3c(-c4ccccc4)c(C)[nH]n3c2=O)c1 | nt | 5% | nt | ? | nt | 13µM*
COc1ccccc1NC(=O)/C(=C/c1cccs1)NC(=O)c1ccco1 | nt | -1% | 4.6µM* | i | 2% | -2%
Cc1cc(C)c(Cn2c(=O)n(CCCC(=O)NCc3ccc4c(c3)OCO4)c(=O)c3sccc32)c(C)c1 | nt | -1% | nt | nt | nt | nt
CC(Oc1ccccc1)C(=O)Nc1nc(-c2ccccn2)cs1 (stereo unspecified) | -103* | 4% | -437% | ? | ? | ?
COc1ccc(C2=CC(c3sccc3C)n3nnnc3N2)cc1 (stereo unspecified) | 14 | 1% | 15% | i | ? | 84%
CCc1cnn2c(NCc3ccc[n+]([O-])c3)cc(N3CCCC[C@@H]3CCO)nc12 | nt | nt | nt | nt | nt | 0.014µM*
COc1ccc(C(=O)/C=C/c2ccc(OC)c(Cn3nnc4ccccc43)c2)cc1 | ? | -2% | nt | i | 16µM* | -35%
Cc1cccc(N2CC(c3nc4ccccc4n3CCC3CCCCC3)CC2=O)c1 (stereo unspecified) | nt | 1% | nt | i | nt | -4%
Cc1ccc(CNC(=O)c2ccc3c(c2)N(Cc2cccc(Cl)c2)C(=O)CS3)cc1 | nt | 1% | nt | ? | nt | -7%
O=C(O)c1cn(C2CC2)c2cc(N3CCNCC3)c(F)cc2c1=O | nt | nt | -1%[20.6 µM] | i | 0%[20.6 µM] | 5%
COc1ccc(CC(=O)NCC(c2cccs2)S(=O)(=O)c2ccc(Cl)cc2)cc1 (stereo unspecified) | nt | 2% | nt | nt | nt | nt
CN(C)c1ccc(/C=C(\C#N)c2ccccc2)cc1 | 14 | 16% | 3.7µM* | i | 3.7µM* | nt
CC1=CC(=C(C#N)c2nc3ccccc3s2)C=C(C)N1c1ccc(F)cc1 | -9 | -1% | 6% | i | ? | 44%
Cc1nn(Cc2ccccc2Cl)c2sc(C(=O)Nc3ccccc3N3CCOCC3)cc12 | 0 | 2% | 174% | i | 9.2µM* | -25%
Cc1ccc(N2C(=O)CC(N3CCN(c4ccc(F)cc4)CC3)C2=O)c(C)c1 (stereo unspecified) | 7 | 1% | 0%[1.84 µM] | i | -21% | 2%
CN(CC(=O)NCC(=O)Nc1ccc(F)cc1)CC(=O)Nc1ccc(Cl)c(C(F)(F)F)c1 | -72* | 4% | -4% | i | -5% | -15%
Cc1cnc(C)c(Nc2nc(C(N)Cc3ccc(F)cc3)cs2)n1 (stereo unspecified) | -20 | 0% | nt | ? | nt | ?
O=C(Nc1ccc(N2CCN(C(=O)c3ccccc3)CC2)cc1)c1ccc(Br)o1 | -54* | 3% | 2% | i | 22% | 2%
CCCn1nc(NC(=O)c2ccccn2)c2cc3cc(C)ccc3nc21 | -63* | 12% | 7.3µM* | i | ? | 10%
